Drawing on the OligoGym collection, this text covers sensor-assay potency score (higher = more potent) for 40 sequences.
Further: reference of the scale not given here.

The first experiment concerns the target UST. The experiment in a line: pooled miR-30 sensor sort-seq; sequence = guide strand. The note with it: shRNA.
Take TTGTTGTGAATGTCTGATGTGA: the sensor-assay potency score (higher = more potent) is -0.387.

TACCCTGTTGTACACCACCTGG showed a sensor-assay potency score (higher = more potent) of -1.05.

TTCATTTTTAGTAAGCCTGGTT registered a sensor-assay potency score (higher = more potent) of 0.157.

TTGTACACCACCTGGCTTGGGA had a sensor-assay potency score (higher = more potent) of -0.187.

Consider TATATTTTTAATCAGTTCCATT, for which the sensor-assay potency score (higher = more potent) was -1.14.

In turn, TTCAAGAATACACTCATTGATA gave a sensor-assay potency score (higher = more potent) of -0.731.

The sequence TAACAGCAGCACATCTTCCAAC gave a sensor-assay potency score (higher = more potent) of -0.452.

As to AAATAGTTGGATAAGAACCGGT, the sensor-assay potency score (higher = more potent) is -0.125.

ATCCTGTTCTTCATCGTCGATT displayed a sensor-assay potency score (higher = more potent) of -1.53.

For TTGAGGAAATGAACATGTCGAG, the sensor-assay potency score (higher = more potent) was -0.72.

Another experiment has as its target UTP18. The experiment is described as above. The note with it: shRNA.
As for TTCACTAGCATTTTTCATCATA, the sensor-assay potency score (higher = more potent) is -0.646.

The sequence TTCATCTTCAAGATTCCTCTTG came in with a sensor-assay potency score (higher = more potent) of 0.439.

TAGACATAAAGAACCTTGCTGT: the sensor-assay potency score (higher = more potent) was 0.607.

As to TTTTCCGCTTAGTAGTCTCTGC, the sensor-assay potency score (higher = more potent) is -0.432.

Regarding TTAATCCATATAAACTGCCTTC, the sensor-assay potency score (higher = more potent) is -0.603.

On to TTTTTCATCATATCCTTCCGAA, for which the sensor-assay potency score (higher = more potent) turned out to be 0.00107.

TTTATGAGCAAGAAGGACCCAT registered a sensor-assay potency score (higher = more potent) of 0.234.

Sequence TTTGCAACAAATCATCTTCATC came in with a sensor-assay potency score (higher = more potent) of -0.536.

ATTAGCACTAAAACAAGCCTTA: the sensor-assay potency score (higher = more potent) was 0.102.

For the sequence TTCATCTTCTTCATCCACCCAA, the sensor-assay potency score (higher = more potent) was 0.245.

Turning to TTTCTTGGAGACAAGAATCTTG, the sensor-assay potency score (higher = more potent) is -0.491.

TAGTGATACAGCATTATCTAAT: the sensor-assay potency score (higher = more potent) was -1.01.

The next experiment has as its target UTP3. The experiment is described as above. As to conditions: shRNA.
Sequence TGAAACTTTAGCCAAATCCTTC gave a sensor-assay potency score (higher = more potent) of -1.04.

In the case of TTTACGAACTTCACGAACCTGG, the sensor-assay potency score (higher = more potent) is -0.0211.

Sequence TTTCGGTAGGTAACAAGCCTTT came in with a sensor-assay potency score (higher = more potent) of -1.19.

In turn, TTCGTCGTCCTCATCGTCCATA had a sensor-assay potency score (higher = more potent) of -0.923.

Sequence TATTTCTTTATAGTACTTCAGT displayed a sensor-assay potency score (higher = more potent) of -0.591.

As to TTGATAGGTAATAGCTCTCTTT, the sensor-assay potency score (higher = more potent) was -1.33.

For the sequence TATAGTACTTCAGTTTTGCTTT, the sensor-assay potency score (higher = more potent) was -0.531.

TTTCTTTACAGCATCATCCTTA had a sensor-assay potency score (higher = more potent) of 0.221.

TAAGTGTCAACAGATGACGAAT showed a sensor-assay potency score (higher = more potent) of -1.16.

Consider ATCATCTCCATTTTCGTCGGTG, for which the sensor-assay potency score (higher = more potent) was -0.329.

Sequence TTTCTCTTTAGCTTTTGCCTGT registered a sensor-assay potency score (higher = more potent) of 0.173.

TTTCACTGAAACTTTAGCCAAA showed a sensor-assay potency score (higher = more potent) of -0.944.

The target of another experiment is UTS2D. The description is as above. The note with it: shRNA.
TTATTCAGTAGAGCCAGCAATA registered a sensor-assay potency score (higher = more potent) of -1.61.

For the sequence ATTTGTATATTTTTTATCTGGA, the sensor-assay potency score (higher = more potent) is -0.591.

Regarding TTTTAGCTTTTCCAGCTGGTTA, the sensor-assay potency score (higher = more potent) is -0.983.

In turn, ATTTTTATTCAGTAGAGCCAGC came in with a sensor-assay potency score (higher = more potent) of -1.2.

AAAGTTAGGAGTCCAAAGCAAA registered a sensor-assay potency score (higher = more potent) of -1.56.

As to TTGTAAAAAAATCAACACGGAT, the sensor-assay potency score (higher = more potent) was -1.39.
